# In the library only some 6.8% were active in any assay of this set; here they are far more common.
# C diff HTS = blocks growth of Clostridium difficile; growth activity, negative = inhibition, % at 16 µg/mL (by protocol); 0.25% of 86,000 active; Clostridium difficile clinical isolate growth, OD600, 24 h; hits give low values;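 active means mean growth activity at or below -80% and every replicate also at or below -80%; inconclusive means mean at or below -80% but some replicate above -80%; inactive means mean growth activity above -80%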
# T cruzi growth-1 = inhibitors of T. cruzi proliferation; T. cruzi beta-gal in NIH3T3, GalScreen luminescence, 90 h; inhibition, % at 8.34 µM; 5.9% of 77,000 active; AID 624255;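 active means mean inhibition above about 93%, with at least 55% of replicates each passing it, limit read from the data, passing the limit was not always enough; inconclusive means only one of those two conditions holds; inactive means neither condition holds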
# Pf Dd2 growth = P. falciparum Dd2 growth inhibition | activity change, % at 10 µM | AID 1159554 | SYBR Green, 72 h; hits give low values | 2.3% of 94,000 active; in the data active means activity change below about -80%; inconclusive means no clear call, values can overlap the other calls
# T cruzi growth-2 = inhibitors of T. cruzi proliferation | T. cruzi beta-gal in NIH3T3, GalScreen luminescence, 90 h | 72% of 5,600 active | AID 651739 | shares compounds with T cruzi growth-1 | inhibition, % at 8.35 µM;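 active means mean replicate inhibition above about 95% and at least 55% of replicates individually reaching it, limit read from the data; inconclusive means only one of the two criteria is met; inactive means neither criterion is met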
# T cruzi growth-3 = Trypanosoma cruzi proliferation inhibition. 21% of 5,600 active. inhibition, % at 2.09 µM. T. cruzi beta-gal in NIH3T3, GalScreen luminescence, 90 h. AID 651740. shares compounds with T cruzi growth-1;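 active means mean inhibition above about 95%, with at least 55% of replicates also reaching it, limit read from the data; inconclusive means meets just one of the two conditions; inactive means meets neither condition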
# NIH3T3 tox = NIH/3T3 (mouse) viability loss | 14% of 5,600 active | shares compounds with T cruzi growth-1 | AID 651742 | cytotoxicity (signal decrease), % at 8.35 µM | NIH/3T3 viability, CellTiter-Glo ATP luminescence, 90 h;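 active means mean signal decrease across replicates above about 35% based on untreated-well scatter, with enough replicates individually passing, limit read from the data; inconclusive means no rule stated though some were filed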
# NIH3T3 tox 2 = cytotoxicity in mouse NIH/3T3 fibroblasts; shares compounds with T cruzi growth-1; NIH/3T3 viability, CellTiter-Glo ATP luminescence, 90 h; inhibition, % at 24.9 µM; 56% of 5,600 active; AID 651744;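 active means mean loss of cell viability signal at or above a set limit, and enough replicates individually reaching it; inconclusive means meets only the mean limit or only the replicate share; inactive means meets neither condition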
# A number is an active result; i = inactive; ? = inconclusive; nt = no result given.
SMILES,C diff HTS,T cruzi growth-1,Pf Dd2 growth,others
COc1ccc2c3c([nH]c2c1)[C@@H](CO)N(Cc1ccccc1F)CC31CCN(C(=O)C2CCC2)CC1,i,nt,i,
C[C@H]1CN([C@@H](C)CO)S(=O)(=O)c2ccc(/C=C/c3ccccc3)cc2O[C@@H]1CN(C)Cc1ccc(C(=O)O)cc1,i,i,i,
O=C(NCCN1CCCC1)[C@@H]1[C@@H](CO)[C@@H]2Cn3c(cccc3=O)[C@H]1N2C(=O)c1ccccc1,i,i,nt,
C[C@@H]1CN([C@H](C)CO)S(=O)(=O)c2ccc(C#Cc3ccc(F)cc3)cc2O[C@@H]1CN(C)C(=O)NC1CCCC1,i,113.7,i,T cruzi growth-2=?;T cruzi growth-3=i;NIH3T3 tox=i;NIH3T3 tox 2=104.0
C[C@H]1CN([C@@H](C)CO)C(=O)c2cc(NC(=O)Nc3cccc4ccccc34)ccc2O[C@@H]1CN(C)C(=O)Nc1ccc(C(F)(F)F)cc1,i,i,i,
COc1ccc(NC(=O)Nc2ccc3c(c2)[C@H]2C[C@H](CC(=O)NCCc4ccccc4)O[C@@H](CO)[C@H]2O3)cc1,i,147.9,i,T cruzi growth-2=105.2;T cruzi growth-3=i;NIH3T3 tox=i;NIH3T3 tox 2=i
CN(C)Cc1cn(CC[C@@H]2CC[C@H](NS(=O)(=O)c3ccc(-c4ccccc4)cc3)[C@@H](CO)O2)nn1,nt,i,i,
C[C@H](CO)N1C[C@H](C)[C@@H](CN(C)Cc2ccc(C(=O)Nc3ccccc3N)cc2)Oc2ccc(NS(=O)(=O)c3cn(C)cn3)cc2CC1=O,i,nt,i,
O=C(C1CC1)N1CC[C@@H]2[C@H](CO)Nc3ccc(C#Cc4ccc(F)cc4)cc3[C@@H]21,i,i,i,
C[C@H](CO)N1C[C@H](C)[C@H](CN(C)C(=O)NC2CCCCC2)Oc2ccc(NS(=O)(=O)c3cn(C)cn3)cc2C1=O,nt,i,i,
CNC(=O)C[C@H]1CC[C@H]2[C@@H](COc3ccc(NC(=O)NC(C)C)cc3C(=O)N2C)O1,i,i,i,
CC(C)CC#Cc1ccc2c(c1)O[C@H](CN(C)C(=O)C1CC1)[C@H](C)CN([C@H](C)CO)S2(=O)=O,nt,i,i,
O=C(C[C@@H]1C=C[C@@H](NC(=O)C2CC2)[C@@H](CO)O1)NCC1CC1,i,nt,i,
COCC(=O)N1CC[C@@H]2[C@H]1c1cc(-c3ccc(OC)cc3)ccc1N(C)[C@H]2CO,i,i,i,
C[C@H](CO)N1C[C@H](C)[C@H](CN(C)Cc2ccc(Oc3ccccc3)cc2)Oc2ccc(NC(=O)Cc3cn(C)c4ccccc34)cc2C1=O,i,?,i,T cruzi growth-2=104;T cruzi growth-3=i;NIH3T3 tox=i;NIH3T3 tox 2=43
COc1ccc(S(=O)(=O)N(C)C[C@H]2OCCCC[C@H](C)Oc3ccc(NC(=O)Nc4ccc(C(F)(F)F)cc4)cc3C(=O)N([C@H](C)CO)C[C@H]2C)cc1,i,i,?,
COc1ccc(S(=O)(=O)N2CCCCN3[C@H](C2)[C@H](c2ccc(-c4cccnc4)cc2)[C@@H]3CO)cc1,i,104,i,T cruzi growth-2=i;T cruzi growth-3=i;NIH3T3 tox=i;NIH3T3 tox 2=i
CO[C@H](CN(C)C(=O)C1CCOCC1)[C@H](C)CN(C(=O)Nc1ccc(C(F)(F)F)cc1)[C@H](C)CO,nt,113.5,i,T cruzi growth-2=104.2;T cruzi growth-3=i;NIH3T3 tox=i;NIH3T3 tox 2=44.9
O=C(C[C@@H]1C[C@@H]2c3cc(NS(=O)(=O)c4ccccc4)ccc3O[C@@H]2[C@H](CO)O1)NCC1CC1,i,i,i,
C[C@H]1CN([C@@H](C)CO)C(=O)c2cccc(NC(=O)Nc3cccc4ccccc34)c2O[C@H]1CN(C)C(=O)Nc1ccc(F)cc1,i,115.6,i,T cruzi growth-2=108.9;T cruzi growth-3=i;NIH3T3 tox=i;NIH3T3 tox 2=?
COc1ccccc1C#Cc1ccc([C@H]2[C@H](CO)N3CCCCN(C(=O)C4CCCC4)C[C@@H]23)cc1,i,106.7,i,T cruzi growth-2=106.1;T cruzi growth-3=106.5;NIH3T3 tox=42.8;NIH3T3 tox 2=105.4
CC(C)NC(=O)N(C)C[C@@H]1OCCCC[C@@H](C)Oc2ccc(NC(=O)Nc3ccc(C(F)(F)F)cc3)cc2C(=O)N([C@@H](C)CO)C[C@H]1C,i,nt,i,
COc1ccc(CN(C)C[C@@H]2Oc3c(NC(=O)Nc4ccc(OC)cc4)cccc3C(=O)N([C@H](C)CO)C[C@H]2C)cc1,i,i,i,
O=C(c1cccc(F)c1)N1CC(=O)N2[C@H](C1)[C@@H](c1ccc(-c3ccccc3F)cc1)[C@@H]2CO,i,nt,i,
C[C@H](CO)N1C[C@H](C)[C@H](CN(C)C(=O)Nc2ccc(C(F)(F)F)cc2)Oc2ccc(NC(=O)CCCCCC(=O)Nc3ccccc3N)cc2CC1=O,i,i,i,
SMILES,C diff HTS,T cruzi growth-1,Pf Dd2 growth,others
CC(C)NC(=O)N(C)C[C@H]1Oc2c(NC(=O)NC3CCCCC3)cccc2C(=O)N([C@@H](C)CO)C[C@@H]1C,i,i,i,
C[C@H](C(=O)N(C)C[C@H]1OCc2ccccc2-c2c(n(C)c3ccccc23)C(=O)N([C@@H](C)CO)C[C@@H]1C)c1ccccc1,i,nt,i,
OC[C@@H]1Nc2ccc(C#Cc3ccc(F)cc3)cc2[C@@H]2[C@H]1CCN2Cc1ccc2c(c1)OCO2,i,133.7,i,T cruzi growth-2=103.1;T cruzi growth-3=107.3;NIH3T3 tox=38.1;NIH3T3 tox 2=103.3
CO[C@@H]1CN(C)C(=O)c2cc(NC(=O)Cc3ccccc3)ccc2OC[C@@H](C)N(C(=O)c2ccccc2F)C[C@@H]1C,nt,i,i,
COc1ccc(NC(=O)N(C)C[C@@H]2Oc3cc(C#CCC(C)C)ccc3S(=O)(=O)N([C@H](C)CO)C[C@@H]2C)cc1,i,104,i,T cruzi growth-2=101;T cruzi growth-3=i;NIH3T3 tox=i;NIH3T3 tox 2=63
C[C@H]1CCCCO[C@H](CN(C)C(=O)Nc2cccc3ccccc23)[C@@H](C)CN([C@@H](C)CO)C(=O)c2cc(NS(=O)(=O)c3ccc(F)cc3)ccc2O1,i,i,i,
Cc1ccc(-c2ccc3c(c2)O[C@H](CN(C)Cc2ccncc2)[C@H](C)CN([C@H](C)CO)S3(=O)=O)cc1,i,109,i,T cruzi growth-2=98;T cruzi growth-3=i;NIH3T3 tox=49;NIH3T3 tox 2=47
C[C@@H]1CN([C@H](C)CO)C(=O)c2c(c3ccccc3n2C)-c2ccccc2CO[C@H]1CN(C)C(=O)c1ccc(F)cc1,nt,i,i,
CCCC(=O)N1CC2(C1)CN(Cc1ccccc1F)[C@H](CO)c1c2c2ccc(OC)cc2n1C,i,nt,-86.9,
CCCN(C)C[C@H]1OCCCC[C@H](C)Oc2ccc(NC(=O)C3CCCCC3)cc2C(=O)N([C@H](C)CO)C[C@H]1C,i,108,i,T cruzi growth-2=99;T cruzi growth-3=i;NIH3T3 tox=i;NIH3T3 tox 2=i
C[C@@H](NC(=O)[C@@H]1[C@@H](CO)[C@@H]2Cn3c(ccc(-c4ccncc4)c3=O)[C@@H]2N1C)c1ccccc1,i,i,nt,
